Among the data in ChEMBL document CHEMBL4513216, “Probing the Open Global Health Chemical Diversity Library for Multistage-Active Starting Points for Next-Generation Antimalarials” (ACS Infect Dis, 2020) are INHIBITION values, retold here.

Each structure is given as a SMILES string. Among all 68,000 compounds or so, about 2,700 (4%) showed an effect of 50% or more. Many of the other results were omitted from the sample, so strong results are more common in it than they were.

In the assay the test system is Plasmodium berghei. The assay is described as follows: Screen against P. berghei liver stage (PbLuc), transformed with Luciferase, at 2uM. The format is functional, HepG2. The settings on record: tested at 2 uM.
With `CCN1C[C@H]2CCN(C(C)=O)CC[C@H]2S1(=O)=O`, the INHIBITION is given as 59.49%.
Turning to `Cc1nn(-c2ccccc2)c(C)c1CNC(=O)NC1CC(=O)N(C)C1` (centres undefined), the INHIBITION turned out to be 62.39%.
As to `CC(C)(C)n1ncc2c1CCCC2NCc1ccc2c(c1)OCCO2` (centres undefined), the INHIBITION stood at -12.39%.
For `Fc1cnc(N2CCO[C@H]3[C@H](OCC4CCOCC4)CC[C@@H]32)nc1`, the INHIBITION is -39.98%.
As to `Cc1ccc(CN2CCc3onc(C(=O)Nc4cccnc4)c3C2)o1`, the INHIBITION is given as 34.37%.
For `CC(O)CN1CCN(C(=O)c2cnn(-c3ccccc3F)c2)CC1` (centres undefined), the INHIBITION is recorded as -7.05%.
As to `CC(C)OCc1ncn2c1CN(CC1CC1)CCC2`, the INHIBITION is recorded as -13.31%.
`CC(Oc1ccccc1)C(=O)N1CCCN(Cc2nccn2C)CC1` (centres undefined): the INHIBITION is listed as -12.05%.
The figure for `O=C(NCCCn1ccnn1)C1CCCN(C2CCCC2)C1` (centres undefined) is 27.11%.
To `Cc1nnc(SCCCNc2cc(C3CC3)ncn2)s1` belongs 60.35%; to `Cc1ncc(CN(Cc2ccccn2)Cc2ccccc2Cl)n1C`, -6.19%.
Turning to `CC(C)c1nnc2n1CCN(C(=O)CN1Cc3ccccc3C1=O)C2`, the INHIBITION was 53.03%.
Take `O=C(O)c1nnn(Cc2cccc(C(F)(F)F)c2)c1-c1ccncc1`: the INHIBITION is 43.75%.
Turning to `Cc1cnc(CNCc2cnc(-c3ccccc3C)s2)cn1`, the INHIBITION was 58.53%.
Consider `COc1ncc(CN2C[C@@H]3CC[C@@](O)(c4ccc(C)cn4)[C@@H]3C2)cn1`, for which the INHIBITION was determined as -2.21%.
The figure for `O=C(CCc1ccsc1)N1CCC(n2cc(CO)nn2)CC1` is -25.13%; for `CC(C)CCn1ccc(NC(=O)N2CCCC2CN2CCOCC2)n1` (centres undefined) it is -39.07%.
The figure for `O=C(NCCn1ccc(-c2ccncc2)n1)C1CC1` is -19.3%.
For `COc1ccccc1-c1cc(C(=O)Nc2nc[nH]n2)[nH]n1`, the INHIBITION was 19.53%.
As for `CN(CCc1ccccn1)C(=O)C1Cc2ccccc2CN1C` (centres undefined), the INHIBITION came to 31.78%.
As for `CN1CC(=O)N(c2ccccc2)CC12CCN(CC1CC1)C2` (centres undefined), the INHIBITION was -8.23%.
The figure for `O=C1CN(C(=O)c2cc3ccc(Br)cc3[nH]2)CCN1` is 57%; for `CC(=O)NC1CCCN(C(=O)Nc2nnc(C(C)C)s2)C1` (centres undefined) it is 20.14%.
The figure for `CCn1ccc2cc(NC(=O)CC3CCCO3)ccc21` (centres undefined) is -73.93%; for `COc1ccc(OC)c(C2CCN(C(=O)C3CCOCC3)C2)c1` (centres undefined) it is 48.21%.
To `Cc1cc(-c2ccccc2C(=O)O)nc(C2CCCCN2C)n1` (centres undefined) belongs 11.52%.
Consider `CN(C)CCCNC(=O)c1cnc(Cc2ccc(F)cc2)s1`, for which the INHIBITION was found to be -12.27%.
`CCc1ccc(C2CC(=O)Nc3cc(NS(C)(=O)=O)ccc32)o1` (centres undefined): the INHIBITION was -24.85%.
Turning to `CCS(=O)(=O)NCc1nc(C)cc(N2CCCCC2)n1`, the INHIBITION was 19.12%.
Turning to `Cc1ccc(CN2CCOCC2)cc1NC(=O)c1ccsc1`, the INHIBITION was found to be 34.25%.
Take `COCCN1CCN(CCCS(=O)(=O)N(C)C)CC1C` (centres undefined): the INHIBITION was 25.35%.
To `CN(CCCSc1ccccc1)C(=O)Cn1ncc(N(C)C)cc1=O` belongs 8.2%; to `CCn1nc(C)cc1C(=O)N1C[C@@H]2C[C@@H](c3nnc(C)[nH]3)O[C@@H]2C1`, 24.23%; to `c1cc(CN2CCC3(CC2)COC(COCC2CC2)C3)co1` (centres undefined), 15.02%.
The figure for `CCc1c(C)nc2ccccc2c1N1CCC(NC(C)=O)CC1` is 50.59%.
In the case of `CC(c1cccc(-c2ncc(C#N)c(N)n2)c1)N(C)C` (centres undefined), the INHIBITION is recorded as -38.96%.
As for `CC(c1nc(C(C)(C)C)no1)N1CCC(N2CCCC2)CC1` (centres undefined), the INHIBITION is 4.52%.
Regarding `CC(NCc1ccccc1Br)c1ccc2[nH]c(=O)[nH]c2c1` (centres undefined), the INHIBITION is on record as 20.28%.
The figure for `O=C(CCc1ccccc1)NCC(O)c1c(F)cccc1F` (centres undefined) is -17.44%; for `Cc1nc(C)c(CN2CCOC(CNc3cccnn3)C2)s1` (centres undefined) it is -15.28%.
The figure for `c1cn(Cc2nnc(C3CCN(C4CCOCC4)CC3)n2C2CC2)cn1` is 24.88%; for `Cc1cccc(CN2C[C@@H]3CN(C(=O)NC(C)C)C[C@@H]3C2=O)n1` it is 35.34%.
The figure for `CC(NCc1cccnc1)c1cc2c(cc1Br)OCCO2` (centres undefined) is 52.83%.
In the case of `CC(C(=O)N1CCCC1)N1CCC(c2nccn2CC2CCC2)CC1` (centres undefined), the INHIBITION is -19.54%.
To `NC(=O)N1CCC2(CC1)CN(c1ccsc1)C(=O)CO2` belongs -12.73%; to `Fc1ccccc1Cn1c(C2CCNCC2)cc2cccnc21`, -23.54%; to `CC(Cn1ccnc1)NC(=O)N1CCN(Cc2cccnc2)CC1` (centres undefined), -36.13%.
Take `CCCc1nc(CN(CC)C(=O)c2onc3ccccc23)no1`: the INHIBITION was found to be -12.7%.
The figure for `CS(=O)(=O)N1CCC2(CC1)COC(COc1cccnc1)C2` (centres undefined) is 19.91%; for `CS(=O)(=O)Cc1ccc(CNc2ncc(C#N)cc2Cl)cc1` it is -35.5%; for `COc1cccc(CN2CCC(CO)(Cc3ccc(Cl)cc3)CC2)c1O` it is 71.83%.
To `CCc1nc(CN2CCCC2c2c(C)nn(C)c2OC)no1` (centres undefined) belongs 23.94%; to `CCSc1ccccc1C(=O)N1CCC(S(=O)(=O)c2nncn2C)CC1`, 59.08%.
To `CC(C)(C)c1nnc(CN2CCCC(c3cc(C(N)=O)[nH]n3)C2)o1` (centres undefined) belongs -47.97%.
As for `COCCN(Cc1nc2c(cnn2C)c(=O)[nH]1)C(C)COC` (centres undefined), the INHIBITION is reported as 20.57%.
In the case of `Fc1ccc2[nH]c(C3CCCN3CCc3ccccn3)nc2c1` (centres undefined), the INHIBITION amounted to -55.56%.
For `COc1ccc(-c2nc(C3CCNCC3)cc3c2ncn3C)cc1`, the INHIBITION was -0.45%.
The figure for `CN(C)c1ccc(CNCc2cnc(N3CCOCC3)nc2)cn1` is -160.54%; for `Cc1nccn1-c1ncccc1NC(=O)CCOCC(C)C` it is 53.54%.
To `Nc1nc2c(c(N3CCCC(OCc4ccccn4)C3)n1)CCNCC2` (centres undefined) belongs -24.7%; to `CN(C)c1ccc(C(=O)N2CCCC(n3cccn3)C2)nn1` (centres undefined), 37.68%.
For the compound `CC(C)C(NC(=O)c1ccc(Cl)cc1Cl)C(=O)Nc1ccn(C)n1` (centres undefined), the INHIBITION was determined as 42.76%.
In the case of `O[C@@H]1C[C@@H](c2nc(-c3ccccc3)no2)N(C2CCOCC2)C1`, the INHIBITION is reported as 16.47%.
To `CN(C)Cc1nnc2n1CCCN(C(=O)c1c[nH]cn1)C2` belongs -51.91%.
To `CCC(=O)Nc1nnc(CCOc2ccc(OC)cc2)s1` belongs -14.16%; to `COCC(=O)N1CCN(C(=O)CCc2ccsc2)CC1`, 67.28%.
For the compound `COCCO[C@@H]1CCN(C(=O)c2ccc[nH]2)[C@H]1Cc1cnn(C)c1`, the INHIBITION turned out to be 66.69%.
Turning to `Cc1ccc(N2C(=O)N[C@@H]3CCN(C(=O)C4CCCC4)[C@@H]3C2=O)cc1`, the INHIBITION is reported as -28.91%.
The figure for `COc1ccnc(NCc2ccccc2Cn2cccn2)n1` is -136.67%.
